Changes are numbered by the printed parent chain; changes in the protein carry UniProt numbers. In all, about 16,000 sequences were measured (“ka relative to ugcaugu”: median about 0.0091, highest 2% from about 0.032 on). The list comes from a sample in which the highest values are over-represented; it also holds similar and randomly drawn sequences.

This is an account of results in publication PMC9911399, “Two distinct binding modes provide the RNA-binding protein RbFox with extraordinary sequence specificity”.

Sequences and labels used below:
B1: UGCGUGU (DNA:RNA)
RNA: GGGAGACCGGAAUUCAGAUUGUCCUGCGUGUUUAAAUCCCGUCGUAGCCACCA
DNA 1: CAATCTGAATTCCGGTCTCCC
DNA 2: TGGTGGCTACGACGGGATT
B2: UGCGUGC (DNA:RNA)
RNA: B1 RNA with U31C
DNA 1: CAATCTGAATTCCGGTCTCCC
DNA 2: TGGTGGCTACGACGGGATT
B3: CGCGUGC (DNA:RNA)
RNA: B1 RNA with U25C, U31C
DNA 1: CAATCTGAATTCCGGTCTCCC
DNA 2: TGGTGGCTACGACGGGATT
B4: UGCGUCG (DNA:RNA)
RNA: B1 RNA with G30C, U31G
DNA 1: CAATCTGAATTCCGGTCTCCC
DNA 2: TGGTGGCTACGACGGGATT
B5: UCCUGCG (DNA:RNA)
RNA: B1 RNA with G26C, G28U, U29G, G30C, U31G
DNA 1: CAATCTGAATTCCGGTCTCCC
DNA 2: TGGTGGCTACGACGGGATT
B6: CUGCGUG (DNA:RNA)
RNA: GGGAGACCGGAAUUCAGAUUGUCCCUGCGUGUUAAAUCCCGUCGUAGCCACCA
DNA 1: CAATCTGAATTCCGGTCTCCC
DNA 2: TGGTGGCTACGACGGGATT
B7: UGCUGCG (DNA:RNA)
RNA: B1 RNA with G28U, U29G, G30C, U31G
DNA 1: CAATCTGAATTCCGGTCTCCC
DNA 2: TGGTGGCTACGACGGGATT
B8: UGUGUCC (DNA:RNA)
RNA: B1 RNA with C27U, G30C, U31C
DNA 1: CAATCTGAATTCCGGTCTCCC
DNA 2: TGGTGGCTACGACGGGATT
B9: UGCGUCC (DNA:RNA)
RNA: B1 RNA with G30C, U31C
DNA 1: CAATCTGAATTCCGGTCTCCC
DNA 2: TGGTGGCTACGACGGGATT
B10: UGCGCGU (DNA:RNA)
RNA: B1 RNA with U29C
DNA 1: CAATCTGAATTCCGGTCTCCC
DNA 2: TGGTGGCTACGACGGGATT
B11: UUCGUGC (DNA:RNA)
RNA: B1 RNA with G26U, U31C
DNA 1: CAATCTGAATTCCGGTCTCCC
DNA 2: TGGTGGCTACGACGGGATT
B12: UGCGUUU (DNA:RNA)
RNA: B1 RNA with G30U
DNA 1: CAATCTGAATTCCGGTCTCCC
DNA 2: TGGTGGCTACGACGGGATT
B13: CCGCACU (DNA:RNA)
RNA: B6 RNA with U26C, G29A, U30C, G31U
DNA 1: CAATCTGAATTCCGGTCTCCC
DNA 2: TGGTGGCTACGACGGGATT
B14: CGCCCCU (DNA:RNA)
RNA: B1 RNA with U25C, G28C, U29C, G30C
DNA 1: CAATCTGAATTCCGGTCTCCC
DNA 2: TGGTGGCTACGACGGGATT
B15: UUCUAAG (DNA:RNA)
RNA: B6 RNA with C25U, G27C, C28U, G29A, U30A
DNA 1: CAATCTGAATTCCGGTCTCCC
DNA 2: TGGTGGCTACGACGGGATT
B16: GGUGUGG (DNA:RNA)
RNA: B1 RNA with U25G, C27U, U31G
DNA 1: CAATCTGAATTCCGGTCTCCC
DNA 2: TGGTGGCTACGACGGGATT
B17: AUUAACU (DNA:RNA)
RNA: B6 RNA with C25A, G27U, C28A, G29A, U30C, G31U
DNA 1: CAATCTGAATTCCGGTCTCCC
DNA 2: TGGTGGCTACGACGGGATT
B18: GUUCCAG (DNA:RNA)
RNA: B6 RNA with C25G, G27U, G29C, U30A
DNA 1: CAATCTGAATTCCGGTCTCCC
DNA 2: TGGTGGCTACGACGGGATT
B19: UAUCCAA (DNA:RNA)
RNA: B6 RNA with C25U, U26A, G27U, G29C, U30A, G31A
DNA 1: CAATCTGAATTCCGGTCTCCC
DNA 2: TGGTGGCTACGACGGGATT
B20: CCACCGU (DNA:RNA)
RNA: B6 RNA with U26C, G27A, G29C, U30G, G31U
DNA 1: CAATCTGAATTCCGGTCTCCC
DNA 2: TGGTGGCTACGACGGGATT
B21: GUAAUAU (DNA:RNA)
RNA: B1 RNA with U25G, G26U, C27A, G28A, G30A
DNA 1: CAATCTGAATTCCGGTCTCCC
DNA 2: TGGTGGCTACGACGGGATT
B22: UGUUGCG (DNA:RNA)
RNA: B6 RNA with C25U, U26G, G27U, C28U, U30C
DNA 1: CAATCTGAATTCCGGTCTCCC
DNA 2: TGGTGGCTACGACGGGATT
B23: CGUUGCG (DNA:RNA)
RNA: B6 RNA with U26G, G27U, C28U, U30C
DNA 1: CAATCTGAATTCCGGTCTCCC
DNA 2: TGGTGGCTACGACGGGATT
B24: UGCGUUG (DNA:RNA)
RNA: B1 RNA with G30U, U31G
DNA 1: CAATCTGAATTCCGGTCTCCC
DNA 2: TGGTGGCTACGACGGGATT
B25: AAUGGAA (DNA:RNA)
RNA: B6 RNA with C25A, U26A, G27U, C28G, U30A, G31A
DNA 1: CAATCTGAATTCCGGTCTCCC
DNA 2: TGGTGGCTACGACGGGATT
B26: UGGCCCG (DNA:RNA)
RNA: B6 RNA with C25U, U26G, G29C, U30C
DNA 1: CAATCTGAATTCCGGTCTCCC
DNA 2: TGGTGGCTACGACGGGATT
B27: UGCUCCG (DNA:RNA)
RNA: B1 RNA with G28U, U29C, G30C, U31G
DNA 1: CAATCTGAATTCCGGTCTCCC
DNA 2: TGGTGGCTACGACGGGATT
B28: UGGCUCC (DNA:RNA)
RNA: B1 RNA with C27G, G28C, G30C, U31C
DNA 1: CAATCTGAATTCCGGTCTCCC
DNA 2: TGGTGGCTACGACGGGATT
B29: UGGCUCG (DNA:RNA)
RNA: B6 RNA with C25U, U26G, G29U, U30C
DNA 1: CAATCTGAATTCCGGTCTCCC
DNA 2: TGGTGGCTACGACGGGATT
B30: GUGCUCC (DNA:RNA)
RNA: B6 RNA with C25G, G29U, U30C, G31C
DNA 1: CAATCTGAATTCCGGTCTCCC
DNA 2: TGGTGGCTACGACGGGATT
B31: GUGCUCG (DNA:RNA)
RNA: B6 RNA with C25G, G29U, U30C
DNA 1: CAATCTGAATTCCGGTCTCCC
DNA 2: TGGTGGCTACGACGGGATT
B32: UGCUCCC (DNA:RNA)
RNA: B1 RNA with G28U, U29C, G30C, U31C
DNA 1: CAATCTGAATTCCGGTCTCCC
DNA 2: TGGTGGCTACGACGGGATT
B33: GUGCUCU (DNA:RNA)
RNA: B6 RNA with C25G, G29U, U30C, G31U
DNA 1: CAATCTGAATTCCGGTCTCCC
DNA 2: TGGTGGCTACGACGGGATT
B34: CGUGCUC (DNA:RNA)
RNA: B6 RNA with U26G, G27U, C28G, G29C, G31C
DNA 1: CAATCTGAATTCCGGTCTCCC
DNA 2: TGGTGGCTACGACGGGATT

The target of this test is T1, RBFOX1 RRM (Homo sapiens, UniProt Q9NWB1 109-208).
T1 sequence: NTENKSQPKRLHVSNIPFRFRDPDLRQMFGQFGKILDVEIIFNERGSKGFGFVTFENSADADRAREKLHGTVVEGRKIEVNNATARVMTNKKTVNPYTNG
Put plainly: EMSA; HiTS-Eq, 1 nM pool, 10 min; buffer printed only for the single-RNA assays: 10 mM Tris pH 7.5, 150 mM NaCl, 3.4 mM EDTA, 0.001% NP-40, 30 C. The conditions noted are these: tags: His6 N-terminal (pET28a); label: 5' 32P. The gist of the method:
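Relative association constants, normalised to the cognate motif, were derived by comparing read counts of each RNA species with those of the control reaction. The RNA sequenced was the free fraction, separated by 8% native PAGE after a 10 min equilibration in 50 µL of 1 nM 5′-radiolabelled RNA (7 randomized nucleotides) with increasing concentrations of purified wild-type or mutant RbFox RRM.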
For orientation: In EMSA bound probe runs differently from free probe, usually more slowly.
For B1, the binding signal is 0.0418 KA relative to UGCAUGU.

On to B2, for which the binding signal was 0.0465 KA relative to UGCAUGU.

For the molecule B3, the binding signal is 0.0241 KA relative to UGCAUGU.

Take B4: the binding signal was 0.0236 KA relative to UGCAUGU.

With B5, the binding signal was 0.0166 KA relative to UGCAUGU.

Regarding B6, the binding signal was 0.035 KA relative to UGCAUGU.

Take B7: the binding signal was 0.0333 KA relative to UGCAUGU.

Regarding B8, the binding signal was 0.0226 KA relative to UGCAUGU.

As to B9, the binding signal was 0.0132 KA relative to UGCAUGU.

Turning to B10, the binding signal is 0.0288 KA relative to UGCAUGU.

As for B11, the binding signal was 0.0243 KA relative to UGCAUGU.

As for B12, the binding signal is 0.0236 KA relative to UGCAUGU.

As for B13, the binding signal was 0.00621 KA relative to UGCAUGU.

Consider B14, for which the binding signal is 0.00718 KA relative to UGCAUGU.

As for B15, the binding signal was 0.00998 KA relative to UGCAUGU.

Take B16: the binding signal is 0.0188 KA relative to UGCAUGU.

Consider B17, for which the binding signal is 0.00102 KA relative to UGCAUGU.

As to B18, the binding signal was 0.0134 KA relative to UGCAUGU.

In the case of B19, the binding signal is 0.00131 KA relative to UGCAUGU.

For the molecule B20, the binding signal is 0.0012 KA relative to UGCAUGU.

B21: the binding signal is 0.00279 KA relative to UGCAUGU.

As to B22, the binding signal is 0.0326 KA relative to UGCAUGU.

As to B23, the binding signal is 0.0173 KA relative to UGCAUGU.

For the molecule B24, the binding signal was 0.0296 KA relative to UGCAUGU.

B25: the binding signal is 0.00264 KA relative to UGCAUGU.

As for B26, the binding signal was 0.0217 KA relative to UGCAUGU.

Take B27: the binding signal was 0.0132 KA relative to UGCAUGU.

Turning to B28, the binding signal was 0.00985 KA relative to UGCAUGU.

As to B29, the binding signal was 0.0396 KA relative to UGCAUGU.

B30: the binding signal is 0.0357 KA relative to UGCAUGU.

As to B31, the binding signal was 0.0432 KA relative to UGCAUGU.

As for B32, the binding signal was 0.00242 KA relative to UGCAUGU.

Consider B33, for which the binding signal was 0.0226 KA relative to UGCAUGU.

With B34, the binding signal was 0.0133 KA relative to UGCAUGU.
